This passage reports outcome results from PubChem BioAssay AID651946 (Broad Institute, 2012).

Results with a measured potency or affinity are listed apart. The source made the active and inactive calls.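 Rule for the calls: active = toxic compound whose fitted half-effect dose of signal loss is at most twice its top tested dose; inconclusive = flat fit losing 30 to 70% signal, or poor fit; inactive = the rest.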

A short description of the experiment: cytotoxicity in HeLa cells, dose response, cytotoxicity control, cell-based, plate reader, dry powder (AID 651946). The conditions noted are these: HeLa viability, ATP luminescence (CellTiter-Glo), 48 h; series mostly up to 26 µM.
On to `Fc1ccc(-c2nnc(SCc3ccccn3)o2)cc1`, for which the result was inactive. In the case of `O=S(=O)(Cc1ccccc1)c1nnc(-c2ccccc2)o1` it was “inactive”; in that of `FC(F)(F)Oc1cccc(-c2nnc(SCc3ccccc3)o2)c1`, “inactive”. The result for `c1ccc(CCc2nnc(SCc3ccccc3)o2)cc1` reads “inactive”. The result for `CN(Cc1ccccc1)c1nnc(-c2ccccc2)o1` reads “inactive”. On to `O=C(Cc1ccccc1)c1nnc(-c2ccccc2)o1`, for which the outcome was inactive. As to `Clc1ccc(-c2nnc(SCc3cn(Cc4ccccc4)nn3)o2)cc1`, the call was inactive. Take `CS(=O)(=O)c1cccc(CSc2nnc(-c3ccccc3)o2)c1`: the outcome was inactive. In the case of `FC(F)(F)Oc1cccc(CSc2nnc(-c3ccccc3)o2)c1` it was “inactive”; in that of `c1ccc(CNCCSc2nnc(-c3ccccc3)o2)cc1`, “inactive”; in that of `Brc1cccc(-c2nnc(SCc3ccccn3)o2)c1`, “inactive”. As for `c1ccc(CSc2nnc(-c3cccnc3)o2)nc1`, the compound was called inactive. The result for `FC(F)(F)c1ccccc1CSc1nnc(-c2ccccc2)o1` reads “inactive”. As to `Fc1ccc(CSc2nnc(-c3ccncc3)o2)cc1`, the call was inactive. As to `FC(F)(F)c1cccc(CSc2nnc(-c3ccccc3)o2)c1`, the call was inactive. The result for `Fc1ccc(CSc2nnc(-c3ccccc3)o2)cc1` reads “inactive”. `COc1ccc(-c2nnc(SCc3ccc(Cl)cc3)o2)cc1`: the result was inactive. Turning to `c1ccc(CSc2nnc(Cc3ccccc3)o2)cc1`, the outcome was inactive. In the case of `c1ccc(Cn2cc(CSc3nnc(C4CCCC4)o3)nn2)cc1` it was “inactive”. Consider `COc1ccccc1-c1nnc(SCc2ccccn2)o1`, for which the call was inactive. In the case of `c1ccc(-c2nnc(SCc3ccccn3)o2)cc1`, the call was inactive.

For the compound `CC(C)c1nnc(SCc2ccccc2)o1`, the outcome was inactive. In the case of `COc1cccc(CSc2nnc(-c3ccccc3)o2)c1` it was “inactive”; in that of `c1ccc(-c2nnc(SC3CCCCC3)o2)cc1`, “inactive”; in that of `c1ccc(CSc2nnc(-c3ccccc3)s2)cc1`, “inactive”. In the case of `Fc1ccccc1CSc1nnc(-c2ccccc2)o1` it was “inactive”; in that of `c1ccc(CSc2nnc(-c3cccnc3)o2)cc1`, “inactive”; in that of `c1ccc(CSc2nnc(-c3ccccn3)o2)cc1`, “inactive”. The result for `Cc1cccc(-c2nnc(SCc3ccccc3)o2)c1` reads “inactive”; that for `c1ccc(CSc2nnc(-c3ccncc3)o2)cc1`, “inactive”. On to `CC1(O)CN(CCSc2nnc(-c3ccccc3)o2)C1`, for which the call was inactive. The result for `FC(F)(F)c1ccc(CSc2nnc(-c3ccccc3)o2)cc1` reads “inactive”. For `Cc1ccccc1-c1nnc(SCc2ccccc2)o1`, the compound was classed as inactive. In the case of `c1ccc(-c2nnc(SCC3CC3)o2)cc1` it was “inactive”; in that of `O=C(Cc1ccccc1)C(C(=O)c1nnc(-c2ccccc2)o1)c1ccccc1` (configuration not stated), “inactive”; in that of `Fc1ccc(-c2nnc(SCc3cn(-c4ccccc4)nn3)o2)cc1`, “inactive”. The result for `CS(=O)(=O)c1cccc(-c2nnc(SCc3ccccc3)o2)c1` reads “inactive”.
